# Measured values as given in PubChem BioAssay (NCI).
# Several values for one entry are separate records, joined by “and”; a condition that tells them apart may be missing. Equal values may be shown once. This is part of a sample that, as a whole, favours compounds with a hit. Of some 83,000 tested, about 20% had one in any assay.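 In brief: 96-well plates, 48 h treatment, single concentration, percent growth endpoint.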 Activity calls are given as the source filed them. The calls were made as follows: active = growth percent below 10; inactive = the rest.
# Tested on: MDA-MB-468 breast
# Assay: NCI-60 one-dose screen, 48 h (100 = growth as untreated, 0 = no growth, -100 = all killed)
# Conditions: 10 µM unless noted
row,Structure (SMILES),growth
1,COc1ccc(/C(=C\c2cc(OC)c(OC)c(OC)c2)C(=O)Nc2nc3ccc(Cl)cc3s2)cc1,96.4% (inactive)
2,CCCCCCCCCCC(C[N+](C)(C)C/C=C/c1ccccc1)C(O)c1ccccc1 (stereo not drawn),-69.4% (active)
3,COc1ccc2cc1Oc1ccc(cc1)C[C@H]1c3c(cc4c(c3Oc3cc5c(cc3OC)CCN(C)[C@@H]5C2)OCO4)CCN1C,7.08% (active)
4,O=C(Nc1cccnc1)c1ccc2ccc3ccc(C(=O)Nc4cccnc4)nc3c2n1,-1.83% (active)
5,CN1C(=O)N(C)C2Nn3c(s/c(=C\c4ccccn4)c3=O)=NC21 (stereo not drawn),95.6% (inactive)
6,O=C(Nc1ccccc1N1CCCC1=O)c1oc2ccc(F)cc2c1-c1cnn(-c2ccccc2)c1,51.1% [50 µM] (inactive)
7,C[C@@H]1C[C@H]2C(=O)O[C@@H](C)[C@H](NC(=O)[C@H](Cc3cc(F)cc(F)c3)NC(=O)Nc3ccc(Cl)cc3F)C(=O)N3C[C@H](O)C[C@H]3C(=O)N3CCN(C)C[C@H]3C(=O)N[C@@H](C)C(=O)N2C1,11.5% (inactive)
8,COC(=O)c1ccc2[nH]c(O)c(C(=Nc3ccc(N(C)C(=O)CN4CCN(C)CC4)cc3)c3ccc(CCO)cc3)c2c1,37.7% (inactive)
9,O=S(=O)(O)c1cccnc1,124% (inactive)
10,O=C(C[n+]1cccc2cc(Cl)ccc21)c1ccc2c(c1)CCCC2,9.66% (active)
11,CCS(=O)(=O)OCCO[C@H]1Cc2cc3ccc(=O)oc3cc2OC1(C)C,97.9% (inactive)
12,CC(N)C(=O)NNc1n[nH]c(=S)n1N (stereo not drawn),82% (inactive)
13,COc1ccc(C(=O)/C=C/c2cc(C(=O)c3cc(OC)c(OC)c(OC)c3)ccc2OC)cc1,47.2% (inactive)
14,O=S(=O)(NCCCNc1nccc(-c2[nH]c(-c3ccccc3)nc2-c2ccc(F)c(O)c2)n1)c1ccc(C(F)(F)F)cc1,-8.61% (active)
15,Cc1ccc(-c2csc(N/N=C/c3nc4ccccc4n3C3CC3)n2)cc1,98.5% (inactive)
16,C/C(=N\O)[C@@H]1CC[C@]2(CO)CC[C@]3(C)[C@H](CC[C@@H]4[C@@]5(C)CCCNC(C)(C)[C@@H]5CC[C@]43C)[C@@H]12,74.6% (inactive)
17,Clc1ccc2c(NCCCN3CCOCC3)c3oc4ccccc4c3nc2c1,35.7% (inactive)
18,Oc1[nH]c2ccccc2c1/C=c1/cc2c(c(-c3ccc(C(F)(F)F)cc3)n1)=Nc1ccccc1-2,21.6% (inactive)
19,C=CCn1c(C)nc2ccc(Nc3nc(Nc4ccc(F)cc4)nc4ccccc34)cc21,49.3% (inactive)
20,COc1cc2ncn3c(=O)c4c5c(sc4nc3c2cc1OC)CCCCC5,107% (inactive)
21,CC1(C)C(=O)/C(=C\c2ccc(C(F)(F)F)cc2)C[C@]2(C)[C@H]3CC[C@@H]4[C@H]5[C@H](C(=O)/C=C/c6ccc(C(F)(F)F)cc6)CC[C@]5(CO)CC[C@@]4(C)[C@]3(C)CC[C@@H]12,104% (inactive)
22,CCC(=O)Oc1ccc(OCc2ccccc2)cc1,104% (inactive) and 118% (inactive)
23,CCC1OC(OC)C=CC1=O (stereo not drawn),100% (inactive)
24,OC(c1ccc(Cl)cc1)(c1ccc(Cl)cc1)C(O)(c1ccc(Cl)cc1)c1ccc(Cl)cc1,12.6% (inactive)
25,O=C1c2cccc(NCCN=Cc3cc(O)ccc3O)c2C(=O)c2c(NCCN=Cc3cc(O)ccc3O)cccc21,-85.8% (active)
26,NC1=CC(=O)c2cccnc2C1=O,-50.8% (active)
27,COc1cc(OC)c(C(=O)/C=C/c2cccc(OC(C)=O)c2)cc1CC=C(C)C,58.3% (inactive)
28,O=C(/C=C/c1cccs1)Nc1ncc(Cc2ccc(Cl)c(Cl)c2)s1,58.2% (inactive)
